Reference: PubChem BioAssay (NCI)
The panel holds about 83,000 compounds, 20% with a hit somewhere; the sample as a whole holds those more often.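 Percent growth is the endpoint: 0 to 100 indicates growth inhibition (40 means 60% inhibition), 0 means no net growth, and negative values indicate cell death.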 Activity calls are given as the source filed them. Rule for the calls: active = growth percent below 10; inactive = the rest.

What follows are compounds tested on SN12C renal (assay: NCI-60 one-dose screen, 48 h (100 = growth as untreated, 0 = no growth, -100 = all killed)). Settings: 10 µM unless noted.

Compound | growth
CCC(C)CC(C)C(=O)c1c(O)ccn(O)c1=O (stereo unspecified) | 21.2% (inactive)
COc1ccc2nc(NC(=O)c3cc(-c4ccc(F)cc4)n4nc(-c5ccccc5)cc4n3)sc2c1 | 88.6% (inactive)
COc1cccc2c1O/C(=C\c1c([N+](=O)[O-])ncn1C)C2=O | 104% (inactive)
O=C(Nc1ccncc1)C(=O)c1cn(S(=O)(=O)c2cccc(F)c2)c2ccccc12 | 49.1% (inactive)
COc1ccc(-c2cn(-c3ccccc3)c(-c3ccccc3)n2)cc1OC | 71.9% (inactive)
Clc1ccc2nc(Cl)c3ccccc3c2c1 | 87.3% (inactive)
Nc1ccc(C2=NN(c3ccccc3)C(c3ccc(Cl)cc3)C2)cc1 (stereo unspecified) | 76.9% (inactive)
CSc1nnc(C2=CC(=O)c3ccccc3C2=O)n1-c1ccccc1 | 104% (inactive)
CCN(CC)c1ccc(CN(CC(=O)c2ccc(Cl)c(Cl)c2)Cc2ccccc2)cc1 | 101% (inactive)
C/C(=C\CCc1ccsc1)CC/C=C(\C)CCCN1CCC(CO)CC1 | 51.5% (inactive)
O=C(Nc1cccc(C(F)(F)F)c1)Nc1ccc(OCc2nnc(-c3ccc(Cl)cc3)o2)c(F)c1 | 77.3% (inactive)
CCOc1cc(-c2ccc[nH]2)[nH]c1/C=C1\N=C(C)C(C(=O)OC)=C1C | -75.8% (active)
O=C1/C(=C/c2ccc([N+](=O)[O-])s2)Oc2ccc(Br)cc21 | -32.5% (active)
COc1ccc(Nc2nccc(N3CCN(c4c5ccc(Cl)cc5nc5ccc(OC)cc45)CC3)n2)cc1 | 68.5% (inactive)
Cc1cc(NCCCNc2ccnc3cc(Cl)ccc23)nc(N2CCN(C)CC2)n1 | 77.6% (inactive)
O=C(Nc1ccc(OCc2nnc(-c3ccccc3)o2)c(F)c1)Nc1ccc(Cl)c(C(F)(F)F)c1 | 16.1% (inactive)
c1cnc2n[nH]c(Nc3ncnc4c3sc3ncccc34)c2c1 | 99.7% (inactive)
COc1cc(/C=C2\CCC/C(=C\c3ccc(OCC4CO4)c(OC)c3)C2=O)ccc1OCC1CO1 (stereo unspecified) | 23.8% (inactive)
COc1cc(/C=C2\COc3ccc(O)c(O)c3C2=O)cc(OC)c1 | -89.7% (active)

Compound | growth
O=C1/C(=C/c2ccc([N+](=O)[O-])o2)Oc2ccc(Cl)cc21 | -41.6% (active)
O=[N+]([O-])c1cnc(Sc2ccncn2)c([N+](=O)[O-])c1 | 96.9% (inactive)
O=C(O)c1ccc(NC(=O)c2ccc(Nc3ccnc(C(F)(F)F)c3)cc2)cc1 | 104% (inactive)
Cc1ccc2c(c1)O/C(=C\c1ccc([N+](=O)[O-])o1)C2=O | 34.7% (inactive)
O=C1/C(=C/c2ccc([N+](=O)[O-])o2)Oc2ccc(Br)cc21 | 40.3% (inactive)
O=C(Nc1ccc(Cl)cc1)c1cc2c(cc1O)[nH]c1ccccc12 | 20.1% (inactive)
Cc1cc2c(cc1C)Nc1sc(NC(=O)CN3CCN(C)CC3)nc1C(=O)N2 | 103% (inactive)
COc1ccc2nc3cc(Cl)ccc3c(N3CCN(c4ccnc(Nc5ccc(F)cc5)n4)CC3)c2c1 | 71.5% (inactive)
COc1cc(C2CC(c3ccc(C)cc3)=NN2C(C)=O)ccc1Oc1ccnc2cc(Cl)ccc12 (stereo unspecified) | 77.5% (inactive)
O=C(/C=C/c1cccnc1)NCCCCC1CCCN(C(=O)c2ccccc2)C1 (stereo unspecified) | 38.3% (inactive)
CCOC(=O)c1c(NC(=O)C2CCCCC2C(=O)O)sc2c1CCCC2 (stereo unspecified) | 104% (inactive)
Cc1ccc(C=C2C(Cl)=C(Cl)C(Cl)=C2Cl)cc1 | -43.4% (active)
O=C(/C(=N/O)S(=O)(=O)c1ccccc1)c1cccs1 | 101% (inactive)
CCOc1nc(-c2ccccc2)cc2c(O)c(C(=O)n3nc(C)cc3C)[nH]c(=O)c12 | 101% (inactive)
COc1ccc(OC)c(NC(=O)c2cc3oc4ccccc4c3cc2O)c1 | 95% (inactive)
CN(C)c1ccc(/C=C(\C#N)c2nc3ccccc3c(=O)[nH]2)cc1 | 90.8% (inactive)
Nc1nc(SCc2ccccc2Cl)c(-c2ccccc2)c(SCc2ccccc2Cl)n1 | 104% (inactive)
C/C(=C\CCc1ccsc1)CC/C=C(\C)CCCN1CCN(CCO)CC1 | 55.2% (inactive)
CCN1C(=O)c2ccc3c4c(ccc(c24)C1=O)C(=O)N(CCCNCc1ccccc1OC)C3=O | -91.6% (active)

Each compound was assayed on UO-31 renal in the same assay as above. Settings: 10 µM unless noted.

Compound | growth
CCC(C)CC(C)C(=O)c1c(O)ccn(O)c1=O (stereo unspecified) | 6.43% (active)
COc1ccc2nc(NC(=O)c3cc(-c4ccc(F)cc4)n4nc(-c5ccccc5)cc4n3)sc2c1 | 73.6% (inactive)
COc1cccc2c1O/C(=C\c1c([N+](=O)[O-])ncn1C)C2=O | 78.7% (inactive)
O=C(Nc1ccncc1)C(=O)c1cn(S(=O)(=O)c2cccc(F)c2)c2ccccc12 | 56.7% (inactive)
COc1ccc(-c2cn(-c3ccccc3)c(-c3ccccc3)n2)cc1OC | 52.1% (inactive)
Clc1ccc2nc(Cl)c3ccccc3c2c1 | 4.03% (active)
Nc1ccc(C2=NN(c3ccccc3)C(c3ccc(Cl)cc3)C2)cc1 (stereo unspecified) | 55.1% (inactive)
CSc1nnc(C2=CC(=O)c3ccccc3C2=O)n1-c1ccccc1 | 67.6% (inactive)
CCN(CC)c1ccc(CN(CC(=O)c2ccc(Cl)c(Cl)c2)Cc2ccccc2)cc1 | 81.9% (inactive)
C/C(=C\CCc1ccsc1)CC/C=C(\C)CCCN1CCC(CO)CC1 | 23.4% (inactive)
O=C(Nc1cccc(C(F)(F)F)c1)Nc1ccc(OCc2nnc(-c3ccc(Cl)cc3)o2)c(F)c1 | 73.9% (inactive)
CCOc1cc(-c2ccc[nH]2)[nH]c1/C=C1\N=C(C)C(C(=O)OC)=C1C | -79.9% (active)
O=C1/C(=C/c2ccc([N+](=O)[O-])s2)Oc2ccc(Br)cc21 | -87.4% (active)
COc1ccc(Nc2nccc(N3CCN(c4c5ccc(Cl)cc5nc5ccc(OC)cc45)CC3)n2)cc1 | 47.5% (inactive)
Cc1cc(NCCCNc2ccnc3cc(Cl)ccc23)nc(N2CCN(C)CC2)n1 | 58.6% (inactive)
O=C(Nc1ccc(OCc2nnc(-c3ccccc3)o2)c(F)c1)Nc1ccc(Cl)c(C(F)(F)F)c1 | -19% (active)
c1cnc2n[nH]c(Nc3ncnc4c3sc3ncccc34)c2c1 | 98.5% (inactive)
COc1cc(/C=C2\CCC/C(=C\c3ccc(OCC4CO4)c(OC)c3)C2=O)ccc1OCC1CO1 (stereo unspecified) | 47.6% (inactive)
COc1cc(/C=C2\COc3ccc(O)c(O)c3C2=O)cc(OC)c1 | -95.6% (active)

Compound | growth
O=C1/C(=C/c2ccc([N+](=O)[O-])o2)Oc2ccc(Cl)cc21 | -86.1% (active)
O=[N+]([O-])c1cnc(Sc2ccncn2)c([N+](=O)[O-])c1 | 48.8% (inactive)
O=C(O)c1ccc(NC(=O)c2ccc(Nc3ccnc(C(F)(F)F)c3)cc2)cc1 | 84.5% (inactive)
Cc1ccc2c(c1)O/C(=C\c1ccc([N+](=O)[O-])o1)C2=O | -21.6% (active)
O=C1/C(=C/c2ccc([N+](=O)[O-])o2)Oc2ccc(Br)cc21 | -18.6% (active)
O=C(Nc1ccc(Cl)cc1)c1cc2c(cc1O)[nH]c1ccccc12 | 39.9% (inactive)
Cc1cc2c(cc1C)Nc1sc(NC(=O)CN3CCN(C)CC3)nc1C(=O)N2 | 94.3% (inactive)
COc1ccc2nc3cc(Cl)ccc3c(N3CCN(c4ccnc(Nc5ccc(F)cc5)n4)CC3)c2c1 | 56% (inactive)
COc1cc(C2CC(c3ccc(C)cc3)=NN2C(C)=O)ccc1Oc1ccnc2cc(Cl)ccc12 (stereo unspecified) | 61.6% (inactive)
O=C(/C=C/c1cccnc1)NCCCCC1CCCN(C(=O)c2ccccc2)C1 (stereo unspecified) | 39.9% (inactive)
CCOC(=O)c1c(NC(=O)C2CCCCC2C(=O)O)sc2c1CCCC2 (stereo unspecified) | 81.4% (inactive)
Cc1ccc(C=C2C(Cl)=C(Cl)C(Cl)=C2Cl)cc1 | -88% (active)
O=C(/C(=N/O)S(=O)(=O)c1ccccc1)c1cccs1 | 96.8% (inactive)
CCOc1nc(-c2ccccc2)cc2c(O)c(C(=O)n3nc(C)cc3C)[nH]c(=O)c12 | 96% (inactive)
COc1ccc(OC)c(NC(=O)c2cc3oc4ccccc4c3cc2O)c1 | 79.8% (inactive)
CN(C)c1ccc(/C=C(\C#N)c2nc3ccccc3c(=O)[nH]2)cc1 | 35.7% (inactive)
Nc1nc(SCc2ccccc2Cl)c(-c2ccccc2)c(SCc2ccccc2Cl)n1 | 69.9% (inactive)
C/C(=C\CCc1ccsc1)CC/C=C(\C)CCCN1CCN(CCO)CC1 | 62.1% (inactive)
CCN1C(=O)c2ccc3c4c(ccc(c24)C1=O)C(=O)N(CCCNCc1ccccc1OC)C3=O | -42.5% (active)
